These results are taken from the supplement of paper PMC6555819.

The assay has as its system VDR:RXRa (NR concentration 270 nM, RXRa partner concentration 90 nM). The experiment in a line: PBM binding z-score (relative to random genomic background probes); higher = stronger binding; sequences stand for … in GC…GCGATTGACAGCGTAGAATGAAGG
The method, then: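 Protein-binding microarray (Agilent 4x180K custom design, double-stranded 60-nt probes: 5' GC cap, 34-nt variable region, 24-nt constant primer region; full probe sequence given). Purified or IVT nuclear receptor:RXRα heterodimers (3:1 NR:RXRα, mostly 270:90 nM) or homodimers were incubated for 1 h in PBS with 2% milk and no ligand, then detected with Alexa488 antibodies. Fluorescence from o1-orientation probes (~5 replicates averaged) was converted to z-scores against 500 random hg19 background probes. Variable regions are seed direct-repeat (DR0–DR5) sites, all their single-nucleotide variants and half-site ablations.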
Consider ACTATTAGTTGAGACGAGGGAAACCGATAGGTTG, for which the PBM binding z-score is -0.364. In the case of CCTCGGAGTACAGAAGGTCAGAGCTGTCCGCTTT it was 1.64; in that of TATGCAGGGTCAAAGGCCAGAGTACGAATGTCGA, 4.61; in that of CCTTACGTGTCACTGACAGGTTATAGCATTTGGA, 0.871. With GCTATTTGGTCAGTAAAAGGTCACACACCGGTCG, the PBM binding z-score amounted to 4.32. To GGAATGAGGGCAAGTTGATAGCAGAGTTTGATGG belongs 1.18. In the case of TCTATTAGTTTAAGGGCAACCGACGAGTCCGTTT, the PBM binding z-score amounted to 1.61. In the case of ACTATTAGTTGAGACGAGGGCAAGCGATAGGTTG it was 0.29; in that of CGTCCAAGGTGAAAGGTCAGTGAAGAGATGACGG, 3.69; in that of TCTCGGAGGACAAGAAAGGTCAGAGCTCGACATC, 2.67. To ATATGTAGGTTACAGCCGGGTCATTCAGGCTATG belongs 4.1; to CATACAGGGTCAACTAGGCCAGAGTAGGGACGGC, 5.1.

CATACTAGGTCACCGGAAGGTCAAAGTCCGCATG had a PBM binding z-score of 6.08.

As for TCATATAGGTAATACACGTGAAAGTCGGCATCTA, the PBM binding z-score was 1.01. Sequence ATCTTTAGGTAAAGATAGTTCAGTGAATGCAAAT showed a PBM binding z-score of 0.897. Sequence ATCGAAAGGTCGAAGGTAAGTATACCCACCCGAA yielded a PBM binding z-score of 2.51.

In turn, CGTCAAAGTTTAACTAAGGTAACGTAAAGCACGC displayed a PBM binding z-score of 0.861. To AGAATGAGGTTACCAAAGATCAGGGAAACGCTTG belongs 1.37; to TCCTATAGGTAAATGCTAGGTGAAAGTCCGATCT, 0.359; to GCTAGCAGGCCATTTGGGTCATTCAATGACGGGC, 1.56. To TATAGTTGGTCACGGAGGTCACACACGACGGGTA belongs 5.81; to ATATGTAGGTTATCGGGTCATTTAGTTTGCGCAT, 4.24. Sequence CGAACTAGGTCATTGACAGGACAGTGAGTAGTAA yielded a PBM binding z-score of 2.18.

As for CCTACTGGCCCAAAAAGGTCATTGATGCCGATAA, the PBM binding z-score is 4.47. In the case of CCGAGCAGGTTATGGGGCATTCAGGCAACGGTGA it was -0.144; in that of TATACAGGTTCAAAGGCCAGAGTACGAATGTCGA, 3.76; in that of CCTACTGAGCCATCAGGTCATTGATATCAACGTT, 2.15. To CCTCGGAGGACAACAGGAGGTCAGAGCTGCCAGA belongs 2; to TCTGCTAGGTCACCGATGGTCAGCTAATCTGCTA, 2.17. To CCGACTGGGGCATAAGGGTACCATAAGCCAGCCC belongs -0.316; to TAGCCTAGGTCATGGGTCAGTATACCACGCGAAC, 3.31; to CCTGCTGGGCCAAAGGTCATTGATTCCAATGCTC, 4.43.

GTTAGCAGGCCATTTGGGTCACTCAATGACGGGC returned a PBM binding z-score of 0.985.

In turn, TTACCACGGTGAGCTGAGGTCGTTGATCCAACTC displayed a PBM binding z-score of 1.57. The sequence GCTGCTAGGTCACCTGATGGTCAGCTAAAGCTCG came in with a PBM binding z-score of 1.31.

In turn, ATCTCTAGGTAAAGTTCAGTTAAAGATCGATAGA gave a PBM binding z-score of 1.82. To GGACCGAGGGCAAAGTTGATAGCATCTGTCGACG belongs 0.837; to CGAACTAGGTAATCCAGGACAGTGAATACATTGA, 0.209; to TCTTGTAGATCAACAGGAGGCTAAGAAAGATCGA, -0.0159. CGTCCAAGGTCAGCGAGGTCAGTGAATGCCGAGT showed a PBM binding z-score of 7.6.
